# This is one part of a sample in which hits are shown more often than they occur.
# GluA2 TARP mod = modulators of GluA2-stargazin AMPA receptor complexes, primary screen, cell-based, membrane potential dye; Voltage-dependent calcium channel gamma-2 subunit (Mus musculus) + Glutamate receptor 2 …; HEK293 GluA2+stargazin, membrane potential dye (FDSS), glutamate EC50; hits were called plate by plate, in both directions; calls only at 30 µM; 40,000 tested, 3.5% active; AID 1259245, 2017;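 active means any of four per-well response measures lying three or more SD from its plate-wide compound average, in either direction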
# GIRK2 activator = activators of NPY4-receptor-primed GIRK2 channels, summary, cell-based, HEK293, thallium flux. 34,000 tested, under 10 active. G protein-activated inward rectifier potassium channel 2 (Homo sapiens), P48051. HEK293 GIRK2/NPY4 cells, thallium flux fluorescence. activation (% efficacy), % for hits at 75 µM. AID 1259324, 2017;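 active means primary screen hit, no activity in plain HEK293 cells, and in GIRK2-only cells above 5% efficacy rising with concentration; inactive means the rest, including fluorescent compounds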;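 further: efficacy is normalized control-subtracted fluorescence 15 s after thallium addition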
# An asterisk follows results filed as active; i = inactive; / = no result given; + = active, no number.
SMILES,GluA2 TARP mod,GIRK2 activator
COc1ccc(-c2nnc(NC(C)=O)o2)cc1OC,+,i
O=S(=O)(N1CCOCC1)n1c(Cc2ccccc2)nc2ccccc21,+,i
COc1ccc(-c2nc3sc(CCNC(=O)Nc4cccs4)c(C)n3n2)cc1,i,i
CC(=O)N1CCc2c(sc(NC(=O)c3ccccc3)c2-c2nc3ccccc3s2)C1,i,/
Cn1nccc1-c1nnc(NC(=O)c2ccc(Br)o2)o1,+,i
O=C(NCC(O)(c1cccs1)C1CC1)NC1CCCCC1 (stereo unspecified),+,i
COCCCN1COc2ccc3cc(-c4ccccc4)c(=O)oc3c2C1,i,i
COc1ccc(NC(=O)CSc2ccnc3c2c(=O)n(C)c(=O)n3C)cc1OC,i,/
O=c1ccc(-c2cccs2)nn1CCCNS(=O)(=O)c1ccc(Cl)c(Cl)c1,i,i
C#CCSc1ccnc2c1c(=O)n(C)c(=O)n2C,i,/

# Source: PubChem BioAssay
